The text below walks through data of PubChem BioAssay (NCATS).

SMILES strings stand for the structures. Inconclusive results are not listed. Entries that show only a call come without a potency. The source made the active and inactive calls. Calls come from the whole dose curve; as a rule, active = well fitted inhibition curve with a large enough effect; inconclusive = small, poorly fitted or top-dose-only effect; inactive = flat fitted curve, though single readings scatter.

One experiment deals with CP250. The experiment is described as follows: qHTS profiling for inhibitors of Plasmodium falciparum proliferation (AID 504749). Note: nearly all actives have a fitted effect of over 60% in size. The following applies: P. falciparum in erythrocytes, SYBR Green DNA, 72 h; series mostly up to 28.7 µM. Put shortly: (§1)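 SYBR Green fluorescence of parasite DNA, read after lysis and overnight dark incubation, measured growth over 72 h in erythrocyte culture at 0.3% parasitemia and 2.5% hematocrit. Data normalised to DMSO and 0.29 uM artemisinin, with plate-drift correction.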
(In general: In qHTS, concentration-response curves come from the screen itself.)
On to `CCN(CC)C(=O)c1cccnc1`, for which the Potency entry is “inactive”.
Consider `CNC(=O)C[C@@H](N)C(=O)N[C@@H](C(=O)N[C@@H]1C(=O)N2[C@@H]1SC(C)(C)[C@@H]2C(=O)O)c1ccc(O)cc1`, for which the Potency result is “inactive”.
Same read-out and setting: for `CCCCCCCCCCCCCCCCCC(=O)OCC(C)O` (stereo not drawn) the value was “inactive”.
Regarding `NC(=S)NS(=O)(=O)c1ccc(N)cc1`, the Potency result is “inactive”.
Take `N=C(N)n1cccn1`: the Potency result is “inactive”.
With `Nc1ncnc2c1ncn2CCOCP(=O)(O)O`, the Potency entry was “inactive”.
Turning to `CCC(C(=O)NC(N)=O)c1ccccc1` (stereo not drawn), the Potency entry is “inactive”.
On the same count and under the same terms, for `CC(C)CCC[C@@H](C)[C@H]1CC[C@H]2[C@@H]3CC=C4C[C@@H](O)CC[C@]4(C)[C@H]3CC[C@]12C` the value was “inactive”.
In the case of `CC1=CCC2CC1C2(C)C` (stereo not drawn), the Potency result was “inactive”.
`NC(N)=O`: the Potency entry is “inactive”.
Same read-out and setting: next, `Cc1ncc(C[n+]2csc(CCOP(=O)(O)OP(=O)(O)O)c2C)c(N)n1`: “inactive”; `Nc1nc(=O)n([C@@H]2CS[C@H](CO)O2)cc1F`: “inactive”; `CCOC(=O)[C@@H](N)CS`: “inactive”.
In the case of `OCC(O)CO`, the Potency entry is “inactive”.
On the same count and under the same terms, for `O=C1c2ccccc2C(=O)C1c1ccc(F)cc1` the value was “inactive”; for `O=C(O)COc1ccccc1/C=N/NC(=O)c1ccncc1`, “inactive”.
Still for that read-out and setting: for `Cc1cccc(C)c1NC(=O)C1CCCCN1C` (stereo not drawn) the value was “inactive”; for `CCC(C)[C@@H](N)C(=O)O` (stereo partly drawn), “inactive”; for `CC(C)(Oc1ccc(C2CCCc3ccccc32)cc1)C(=O)O` (stereo not drawn), “inactive”.
On the same count and under the same terms, for `CC(CC=O)CCCC(C)(C)O` (stereo not drawn) the value was “inactive”; for `S=C1SCN(Cc2ccccc2)CN1Cc1ccccc1`, “inactive”.
With `CC(C)Cc1ccc([C@@H](C)C(=O)NS(C)(=O)=O)cc1`, the Potency entry was “inactive”.
On the same count and under the same terms, next, `COc1cc2c(cc1OC)[C@@H](Cc1cc(OC)c(OC)c(OC)c1)[N+](C)(CCCOC(=O)CC/C=C/CCC(=O)OCCC[N+]1(C)CCc3cc(OC)c(OC)cc3[C@H]1Cc1cc(OC)c(OC)c(OC)c1)CC2` (stereo partly drawn): “inactive”; `COC(=O)CCC[N+](C)(C)C`: “inactive”; `[O]=[Bi][O][Bi]=[O]`: “inactive”.
The same measure, in the same setting: for `C[C@]12CC[C@@H]3c4ccc(OC(=O)c5ccccc5)cc4CC[C@H]3[C@@H]1CC[C@@H]2O` the value was “inactive”.
Turning to `Cc1ccc(C(C)(C)c2ccc(C)cc2)cc1`, the Potency result was “inactive”.
For the compound `FC(F)OC(Cl)C(F)(F)F` (stereo not drawn), the Potency result was “inactive”.
On to `CC(CCc1ccc(O)cc1)NCC(O)c1ccc(O)cc1` (stereo not drawn), for which the Potency result was “inactive”.
Same read-out and setting: next, `CC1=C(/C=C/C(C)=C/C=C/C(C)=C/C(=O)Oc2c(C)c(C)c3c(c2C)CC[C@@](C)(CCC[C@H](C)CCC[C@H](C)CCCC(C)C)O3)C(C)(C)CCC1`: “inactive”; `O=P(O)(O)OP(=O)(O)OP(=O)(O)O`: “inactive”.
For `CO/N=C(\C(=O)N[C@@H]1C(=O)N2C(C(=O)[O-])=C(C[n+]3cccc4c3CCC4)CS[C@H]12)c1csc(N)n1`, the Potency result is “inactive”.
On the same count and under the same terms, next, `CCCCCCCCCCCC(=O)OCC(O)CO` (stereo not drawn): “inactive”.
Still for that read-out and setting: for `CS(=O)(=O)OCC(O)C(O)COS(C)(=O)=O` (stereo not drawn) the value was “inactive”.
Consider `CC1=CC(=O)NS(=O)(=O)O1`, for which the Potency entry was “inactive”.
On to `O=C(O)CCCC/C=C(\c1ccccc1)c1cccnc1`, for which the Potency result is “inactive”.
Same read-out and setting: for `CCN(CC)C(=S)S` the value was “inactive”; for `C[Se]CC[C@H](N)C(=O)O`, “inactive”; for `CC(C)[C@H](N)C(=O)OCC(CO)OCn1cnc2c(=O)[nH]c(N)nc21` (stereo partly drawn), “inactive”.

The next experiment relates to CP252. The description is as above. The following applies: P. falciparum in erythrocytes, SYBR Green DNA, 72 h; series mostly up to 28.7 µM. In outline:
as §1
As to `CCN(CC)C(=O)c1cccnc1`, the Potency entry is “inactive”.
Still for that read-out and setting: next, `CNC(=O)C[C@@H](N)C(=O)N[C@@H](C(=O)N[C@@H]1C(=O)N2[C@@H]1SC(C)(C)[C@@H]2C(=O)O)c1ccc(O)cc1`: “inactive”; `CCCCCCCCCCCCCCCCCC(=O)OCC(C)O` (stereo not drawn): “inactive”; `NC(=S)NS(=O)(=O)c1ccc(N)cc1`: “inactive”.
On the same count and under the same terms, for `N=C(N)n1cccn1` the value was “inactive”; for `Nc1ncnc2c1ncn2CCOCP(=O)(O)O`, “inactive”; for `CCC(C(=O)NC(N)=O)c1ccccc1` (stereo not drawn), “inactive”.
The same measure, in the same setting: next, `CC(C)CCC[C@@H](C)[C@H]1CC[C@H]2[C@@H]3CC=C4C[C@@H](O)CC[C@]4(C)[C@H]3CC[C@]12C`: “inactive”.
`CC1=CCC2CC1C2(C)C` (stereo not drawn): the Potency result is “inactive”.
Take `NC(N)=O`: the Potency result is “inactive”.
Regarding `Cc1ncc(C[n+]2csc(CCOP(=O)(O)OP(=O)(O)O)c2C)c(N)n1`, the Potency entry was “inactive”.
Still for that read-out and setting: next, `Nc1nc(=O)n([C@@H]2CS[C@H](CO)O2)cc1F`: “inactive”; `CCOC(=O)[C@@H](N)CS`: “inactive”.
As to `OCC(O)CO`, the Potency result was “inactive”.
On the same count and under the same terms, next, `O=C1c2ccccc2C(=O)C1c1ccc(F)cc1`: “inactive”; `O=C(O)COc1ccccc1/C=N/NC(=O)c1ccncc1`: “inactive”; `Cc1cccc(C)c1NC(=O)C1CCCCN1C` (stereo not drawn): “inactive”.
On the same count and under the same terms, for `CCC(C)[C@@H](N)C(=O)O` (stereo partly drawn) the value was “inactive”; for `CC(C)(Oc1ccc(C2CCCc3ccccc32)cc1)C(=O)O` (stereo not drawn), “inactive”.
Same read-out and setting: next, `CC(CC=O)CCCC(C)(C)O` (stereo not drawn): “inactive”; `S=C1SCN(Cc2ccccc2)CN1Cc1ccccc1`: “inactive”; `CC(C)Cc1ccc([C@@H](C)C(=O)NS(C)(=O)=O)cc1`: “inactive”.
As to `COc1cc2c(cc1OC)[C@@H](Cc1cc(OC)c(OC)c(OC)c1)[N+](C)(CCCOC(=O)CC/C=C/CCC(=O)OCCC[N+]1(C)CCc3cc(OC)c(OC)cc3[C@H]1Cc1cc(OC)c(OC)c(OC)c1)CC2` (stereo partly drawn), the Potency result is “inactive”.
Same read-out and setting: for `COC(=O)CCC[N+](C)(C)C` the value was “inactive”; for `[O]=[Bi][O][Bi]=[O]`, “inactive”.
On the same count and under the same terms, for `C[C@]12CC[C@@H]3c4ccc(OC(=O)c5ccccc5)cc4CC[C@H]3[C@@H]1CC[C@@H]2O` the value was “inactive”; for `Cc1ccc(C(C)(C)c2ccc(C)cc2)cc1`, “inactive”; for `FC(F)OC(Cl)C(F)(F)F` (stereo not drawn), “inactive”.
Take `CC(CCc1ccc(O)cc1)NCC(O)c1ccc(O)cc1` (stereo not drawn): the Potency result is “inactive”.
The same measure, in the same setting: for `CC1=C(/C=C/C(C)=C/C=C/C(C)=C/C(=O)Oc2c(C)c(C)c3c(c2C)CC[C@@](C)(CCC[C@H](C)CCC[C@H](C)CCCC(C)C)O3)C(C)(C)CCC1` the value was “inactive”; for `O=P(O)(O)OP(=O)(O)OP(=O)(O)O`, “inactive”; for `CO/N=C(\C(=O)N[C@@H]1C(=O)N2C(C(=O)[O-])=C(C[n+]3cccc4c3CCC4)CS[C@H]12)c1csc(N)n1`, “inactive”.
For `CCCCCCCCCCCC(=O)OCC(O)CO` (stereo not drawn), the Potency result is “inactive”.
As to `CS(=O)(=O)OCC(O)C(O)COS(C)(=O)=O` (stereo not drawn), the Potency entry was “inactive”.
Take `CC1=CC(=O)NS(=O)(=O)O1`: the Potency entry is “inactive”.
As to `O=C(O)CCCC/C=C(\c1ccccc1)c1cccnc1`, the Potency result was “inactive”.
`CCN(CC)C(=S)S`: the Potency entry was “inactive”.
On to `C[Se]CC[C@H](N)C(=O)O`, for which the Potency entry was “inactive”.
Same read-out and setting: next, `CC(C)[C@H](N)C(=O)OCC(CO)OCn1cnc2c(=O)[nH]c(N)nc21` (stereo partly drawn): “inactive”.
